Source: PubChem (Broad Institute)
PRC2_inh: inhibitors of human EZH2/PRC2 methyltransferase. PRC2 H3K27 methylation, DELFIA TRF, 1 h. Q15910. AID 651548. 0.35% of 57,000 active. inhibition, % at 12.5 µM;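 active means mean inhibition of replicates at least 50% and every single replicate also reaching 50%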;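 further: dimethyl H3K27 on biotinylated H3 21-44 peptide detected by antibody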
A number is an active result; – = inactive. The entries come from a sample that favours hits as a whole.

SMILES PRC2_inh
Cc1ccccc1-c1ccc2c(c1)O[C@H](CN(C)Cc1ccc(C(=O)O)cc1)[C@H](C)CN([C@@H](C)CO)S2(=O)=O –
C[C@H](NC(=O)C[C@@H]1C[C@@H]2c3cc(NC(=O)C4CCC4)ccc3O[C@@H]2[C@H](CO)O1)c1ccccc1 –
CCCCCCCNS(=O)(=O)c1cccc2c(Cl)cccc12 –
CC(C)(C)[S@@](=O)N1Cc2cc(C(=O)NCCc3ccncc3)nc(-c3cccc(-c4ccc(C#N)cc4)c3)c2[C@H]1CCO 50
Nc1nc(SCC(=O)c2ccc(Oc3ccccc3)cc2)n[nH]1 –
C[C@H](CO)N1C[C@H](C)[C@@H](CN(C)C(=O)Cc2ccccn2)Oc2ncc(-c3ccc(F)cc3)cc2C1=O –
CC(C)[C@H](C)NC(=O)N(C)C[C@@H]1OCc2ccccc2-c2c(n(C)c3ccccc23)C(=O)N([C@H](C)CO)C[C@@H]1C –
